The list is not random: actives were taken first. Their share in the collection is about 3.7%.
HTT-AS promoter: activators of huntingtin-antisense promoter activity. 0.24% of 48,000 active. HEK293 HTT-AS promoter firefly luciferase reporter, 24 h; response scale: percent change from vehicle, -100% = no light. Potency, µM (highest dose often 57.5 µM), for the others: at the top dose activity change, positive = activation, hits mostly activators. AID 1508624; further: potency means the concentration at half of the fitted maximal effect; nearly all actives have a fitted effect of over 55% in size
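Firefly luciferase signal from promoter-reporter HEK293 cells was scaled between vehicle (0%) and zero RLU (-100%). Compounds were tested at final concentrations of up to 57.5 uM over 24 h at 37 degrees C. PTC124 at 50 uM final served as control inhibitor.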
FH mod: Identification of activators of human fumarate hydratase by quantitative high-throughput screening | AID 1347055, 2019 | FH coupled MDH/diaphorase resazurin fluorescence, 15 min | Potency, µM (highest dose often 79.9 µM), without a hit: at the highest dose activity change, negative = inhibition, most hits filed as inhibitors | 0.22% of 54,000 active; further: potency means the concentration at half of the fitted maximal effect; on the % scale 0 is the no-effect control and ±100 the full control effect; the screen sought activators but most active calls are inhibition curves; nearly all actives have a fitted effect of over 45% in size
HTT promoter inh: inhibits huntingtin promoter activity; HEK293 HTT promoter firefly luciferase reporter, 24 h; Potency, µM (series often up to 57.5 µM), for the others: at the highest dose activity change, negative = inhibition, most hits filed as inhibitors; 0.93% of 48,000 active; further: potency means the concentration at half of the fitted maximal effect; nearly all actives have a fitted effect of over 50% in size
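HEK293 luciferase promoter-reporter cells (2,500/well) plated 24 h, then compounds added at up to 57.5 uM final for 24 h at 37 °C. Firefly luminescence by Dual-Glo, normalized to vehicle (0%) and zero RLU (-100%).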
DRV1 agonist: agonists of human resolvin D1 receptor DRV1 (GPR32); CHO-K1 GPR32 beta-arrestin PathHunter luminescence, 90 min; zero percent set by DMSO-only wells; AID 1346428; activation, % at 76.9 µM; O75388; 2.5% of 48,000 active;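 active means activation of at least 60% and not above a set upper limit, about 1 call in 100 departs from these limits; inconclusive means activation of 40% to 60%, or above that upper limit; inactive means activation under 40%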; further: 0% is about no effect
Target sequence (O75388 whole entry, looked up): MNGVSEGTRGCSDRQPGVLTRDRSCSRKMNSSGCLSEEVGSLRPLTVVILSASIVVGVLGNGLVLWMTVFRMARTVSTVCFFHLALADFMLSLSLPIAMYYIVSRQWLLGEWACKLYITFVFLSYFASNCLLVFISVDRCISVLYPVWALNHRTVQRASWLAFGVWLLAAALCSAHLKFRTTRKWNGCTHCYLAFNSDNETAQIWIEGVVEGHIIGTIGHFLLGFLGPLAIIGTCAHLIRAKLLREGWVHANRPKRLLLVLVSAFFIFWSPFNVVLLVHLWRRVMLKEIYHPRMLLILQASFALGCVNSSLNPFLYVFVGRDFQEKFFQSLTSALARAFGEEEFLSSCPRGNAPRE
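Step 1: seed CHO-K1 GPR32 beta-arrestin cells, 2,500/well, overnight at 37 °C. Step 2: add compounds, 90 min at 37 °C. Step 3: detection reagent, 1 h ambient, then luminescence.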
GALC G270D act: galactocerebrosidase G270D activity enhancement, cell-based; P54803; 145M-Twi-hGALC-G270D cells (Twitcher mouse brain line with human GALC G270D), HMU-beta-Gal fluorescence, 48 h; Potency, µM (highest dose often 57.5 µM), actives largely listed as activators; 0.1% of 45,000 active; further: potency means the concentration at half of the fitted maximal effect; 0% is about no effect; nearly all actives have a fitted effect of over 65% in size
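Fluorogenic HMU-b-Gal hydrolysis (0.1 mM final, pH 5.2 citrate-phosphate with 1 mg/mL sodium taurocholate; carbonate stop buffer) measures mutant GALC activity after compound treatment of live 145M-Twi Twitcher brain cells stably carrying human GALC-G270D, with wild-type GALC line alongside; activation sought.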
B2AR arrestin ag: beta-arrestin recruitment by human beta2-adrenergic receptor ligands | P07550 | Potency, µM (titrated, usually from 46.1 µM), most hits filed as activators | HTLA Tango cells, beta-arrestin recruitment, luciferase luminescence, 18 h | 44,000 tested, under 10 active;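 further: potency means the concentration at half of the fitted maximal effect; 0% = DMSO and full agonism = EC100 isoproterenol or metaproterenol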
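Receptor–beta-arrestin recruitment read by tTA-responsive luciferase: compound titrations (up to 46 µM) incubated 18 h with Tango cells, then luminescent substrate 15 min at room temperature. Concentration-response fits classified by r2, efficacy and activity.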
* hit, by the source's call; i = inactive; ? = inconclusive; nt = no result given; [ ] = dose if it differs, or a comment. Unless noted, the call rests on the fitted dose curve; in most records, active means well fitted curve in the direction sought with a large enough effect; inconclusive means small, poorly fitted or top-dose-only effect, or another doubt; inactive means no such curve, though single readings can be large; an effect the other way counts as inactive or inconclusive.

SMILES | HTT-AS promoter | FH mod | HTT promoter inh | DRV1 agonist | GALC G270D act | B2AR arrestin ag
O=C(O)c1cc(-c2ccccc2)nc2ccccc12 | ? | 7.0% | 29.4% | -25.1 | i | nt
COc1cc(CNc2ccc3[nH]c(=O)[nH]c3c2)cc(Cl)c1OCc1ccc(F)cc1 | -13.2% | 35.5µM* | -12.7% | -1.6 | i | i
CCC(C(=O)OCCN1CCOC(c2ccccc2)C1C)c1ccccc1 (stereo unspecified) | -19.6% | -4.8%[53.3 µM] | -13.5% | 61.8* | i | nt
Cc1ccccc1-c1nc(CS(=O)(=O)CC(=O)NCCCc2ccccc2)c(C)o1 | -18.9% | -28.8% | -28.8% | 79.9* | i | i
O=C(NC1CCCCC1)c1c[nH]c2ccc(S(=O)(=O)Nc3ccccc3F)cc2c1=O | -23.9% | ? | -14.6% | 101.5* | i | i
O=C(O)[C@@H]1C[C@H]2C[C@@H](CCc3nn[nH]n3)CC[C@H]2CN1 | nt | 6.2% | nt | nt | nt | nt
CCCCC#Cc1nc(NC)c2ncn([C@@H]3O[C@H](CO)[C@@H](O)C3O)c2n1 (stereo partly specified) | nt | -8.1%[53.3 µM] | nt | nt | nt | nt
CCCn1c(=O)c2sccc2n2c(CCCC(=O)NCc3ccccc3)nnc12 | -13.8% | -0.2% | -21.2% | 0.4 | i | i
O=c1oc2ccccc2n1CCCOc1ccccc1Cl | 7.94µM* | -1.0% | 22.3% | 33.6 | i | i
CCCCCC=CCC=CCCCCCCCC(=O)OCC | -1.6% | -13.3%[53.3 µM] | -1.7% | 63.3* | i | nt
CSc1ccc(CCNc2ncnc3onc(-c4ccc(Cl)cc4)c23)cc1 | -53.0% | -9.6% | 17.8µM* | -11.2 | i | i
Cc1ccc(-n2ncc3c(Nc4cccc(C(F)(F)F)c4)ncnc32)cc1C | 0.0% | -1.4% | ? | 93.7* | i | i
CCCN(CCC)CC(O)Cn1cc(/C=C/C(=O)c2ccc(OCC)cc2)c2ccccc21 (stereo unspecified) | -40.2% | -10.4% | ? | ? | 35.5µM* | i
CC1=CC(=O)C(=C(C)C)CC2C(C)(O)CCC12O (stereo unspecified) | nt | 7.1% | nt | nt | nt | nt
C/C(=C\Cc1c(O)c(Cl)c(C)c(C=O)c1O)CC/C=C(\C)[C@H]1CC(=O)C(C)(C)O1 | nt | -0.1%[53.3 µM] | nt | nt | nt | nt
O=C(Nc1ccccc1F)c1ccc(Cn2nc(N3CCN(c4ccccc4)CC3)ccc2=O)o1 | -31.1% | -10.4% | ? | 90.1* | i | i
CCOc1ccc(C(=O)NCCc2csc(-c3cccc(C)c3)n2)cc1 | -9.2% | ? | -9.5% | -8.8 | i | i
C=C1C(OC2OC(CO)C(O)C(O)C2O)CC2C(C)(C)C(O)CCC2(C)C1CC/C(C)=C\COC(=O)CC(=O)O (stereo unspecified) | nt | -8.5%[20.6 µM] | nt | nt | nt | nt
COc1ccccc1-c1nnc(SCC(=O)c2ccc(F)cc2)n1-c1ccccc1 | -12.5% | -21.3% | ? | 69.9* | i | i
Cc1cc(=O)oc2cc(O)ccc12 | -12.4% | 3.9%[53.3 µM] | -12.7% | -7.1 | 28.2µM* | nt
Cc1ccc2c(c1)c(=O)c1ccccc1n2CCCC(=O)Nc1ccc(C)c(F)c1 | -31.8% | -30.5% | ? | 8.3 | i | i
CCC(Cc1ccccc1)NC(=O)c1ccc2nc(N3CCC(C)CC3)sc2c1 (stereo unspecified) | -71.0% | -8.3% | 1.26µM* | 32.6 | i | i
COc1cc(F)c(C(C)C)cc1-c1ccc(C(F)(F)F)cc1CN1C(=O)OC(c2cc(C(F)(F)F)cc(C(F)(F)F)c2)C1C (stereo unspecified) | nt | 2.2% | nt | nt | nt | nt
CC1OC(O[C@@H]2[C@@H](O)[C@H](OC(=O)[C@]34CCC(C)(C)C[C@H]3C3=CCC5[C@@]6(C)CC[C@H](O[C@@H]7O[C@H](C(=O)O)[C@@H](O)[C@H](O[C@@H]8OC[C@@H](O)[C@H](O)[C@H]8O)[C@H]7O[C@@H]7O[C@H](CO)[C@H](O)[C@H](O)[C@H]7O)[C@@](C)(C=O)C6CC[C@@]5(C)[C@]3(C)C[C@H]4O)O[C@H](C)[C@@H]2OC2OC(C)C(OC3OCC(O)C(O)C3O)C(O)C2O)C(O)C(O)C1O (stereo partly specified) | nt | 2.5%[13.5 µM] | nt | nt | nt | nt

Compound activity deposited in PubChem BioAssay by National Center for Advancing Translational Sciences (NCATS).
